Our source for the Potency and outcome values is PubChem BioAssay (NCATS).

Records with an inconclusive call do not appear. A call without a number means that no potency is given here. Active and inactive are the calls of the source. Unless noted, the call rests on the fitted dose curve; in most records, active means well fitted curve in the direction sought with a large enough effect; inconclusive means small, poorly fitted or top-dose-only effect, or another doubt; inactive means no such curve, though single readings can be large; an effect the other way counts as inactive or inconclusive.

A short description of experiment [1]: Primary qHTS for small molecule stabilizers of the endoplasmic reticulum resident proteome: Secreted ER Calcium Modulated Protein (SERCaMP) assay (AID 1508630). The essentials: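 GLuc-SERCaMP-expressing SH-SY5Y cells, pretreated 16 h with compound, are challenged with thapsigargin to empty ER calcium stores; after 4 h, coelenterazine is added directly to the medium and luminescence is imaged.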
A general note: qHTS replaces the single test concentration by a dilution series.

Experiment [2] deals with Papain (Carica papaya) (UniProt P00784). Briefly: Primary qHTS assay for inhibitors of the protease papain (AID 1645873).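 Further: papain turnover of Z-FR-AMC read as the AMC fluorescence gain over 10 min.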 Further: potency means the concentration at half of the fitted maximal effect.
Chain of Papain (Carica papaya) (P00784 whole entry, looked up): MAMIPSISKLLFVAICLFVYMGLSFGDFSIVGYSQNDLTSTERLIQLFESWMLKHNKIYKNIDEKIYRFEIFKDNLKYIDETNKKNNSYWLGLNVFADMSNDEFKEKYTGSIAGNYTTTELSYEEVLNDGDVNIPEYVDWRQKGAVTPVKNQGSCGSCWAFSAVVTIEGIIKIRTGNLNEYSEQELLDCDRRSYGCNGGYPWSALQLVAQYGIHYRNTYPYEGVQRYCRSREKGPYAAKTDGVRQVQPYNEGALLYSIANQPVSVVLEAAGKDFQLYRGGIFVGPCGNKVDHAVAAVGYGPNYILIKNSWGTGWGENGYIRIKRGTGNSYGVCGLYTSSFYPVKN
In experiment [3] the target is Cytochrome P450 3A4 (Homo sapiens) (UniProt P08684). Briefly: Cytochrome P450 family 3 subfamily A member 4 (CYP3A4) small molecule antagonists: luciferase qHTS assay (AID 1645841; active means well fitted curve in the direction sought with a large enough effect in the repeat runs; an effect the other way counts as inactive or inconclusive; further: nearly all actives have a fitted effect of over 45% in size). The essentials:
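P450-Glo CYP3A4 enzyme with proluciferin substrate was preincubated with DMSO-dissolved compounds for 10 min at room temperature. NADPH regeneration solution started a 1 h reaction. Detection reagent stopped it, and luminescence was read after 20 min.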

Experiment [4] concerns the target N-terminal Xaa-Pro-Lys N-methyltransferase 1 (Homo sapiens) (UniProt Q9BV86). Put plainly: Confirmatory qHTS for Inhibitors of N-terminal methyltransferase 1 (NTMT1): MTaseGlo Assay (AID 1645874). Further: potency means the concentration at half of the fitted maximal effect; nearly all actives have a fitted effect of over 65% in size. To be noted: NTMT1 enzyme, MTase-Glo SAH luminescence. The essentials:
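NTMT1 (125 nM) preincubated 15 min with compound and 100 uM SAM, then 1 uM SPKRIA peptide added for 30 min at room temperature. SAH detected by MTase-Glo luminescence; normalized to no-enzyme and DMSO controls, fitted to 4-parameter Hill.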

The target in experiment [5] is Cytochrome P450 2D6 (Homo sapiens) (UniProt P10635). Briefly: Cytochrome P450 family 2 subfamily D member 6 (CYP2D6) small molecule antagonists: luciferase biochemical (cell-free) qHTS assay (AID 1645840; active means well fitted curve in the direction sought with a large enough effect in the repeat runs; an effect the other way counts as inactive or inconclusive; further: nearly all actives have a fitted effect of over 55% in size; further: potency means the concentration at half of the fitted maximal effect). The essentials: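 P450-Glo luminescent screen: recombinant CYP2D6 enzyme–proluciferin substrate mix preincubated with compound 10 min at room temperature, then NADPH regeneration added for 1 h at room temperature. Detection reagent added for 20 min; luciferin light read as relative luminescence units.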
Chain of Cytochrome P450 2D6 (Homo sapiens) (P10635 whole entry, looked up): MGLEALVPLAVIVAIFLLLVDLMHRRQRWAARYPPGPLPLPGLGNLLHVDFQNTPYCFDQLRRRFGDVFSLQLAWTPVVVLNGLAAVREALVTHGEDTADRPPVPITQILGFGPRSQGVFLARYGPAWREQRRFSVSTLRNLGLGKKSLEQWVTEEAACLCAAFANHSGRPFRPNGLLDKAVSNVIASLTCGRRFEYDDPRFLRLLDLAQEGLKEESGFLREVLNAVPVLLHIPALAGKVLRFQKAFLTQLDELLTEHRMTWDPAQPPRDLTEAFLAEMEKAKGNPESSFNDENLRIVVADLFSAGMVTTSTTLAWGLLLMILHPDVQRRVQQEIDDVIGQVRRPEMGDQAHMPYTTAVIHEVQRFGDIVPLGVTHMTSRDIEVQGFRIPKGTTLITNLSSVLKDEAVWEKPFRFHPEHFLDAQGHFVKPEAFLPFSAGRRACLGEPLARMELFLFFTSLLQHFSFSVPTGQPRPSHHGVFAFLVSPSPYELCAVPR

For experiment [6], the target named is Cytochrome P450 2C9 (Homo sapiens) (UniProt P11712). Briefly: Cytochrome P450 family 2 subfamily C member 9 (CYP2C9) small molecule antagonists: luciferase biochemical (cell-free) qHTS assay (AID 1645842; active means well fitted curve in the direction sought with a large enough effect in the repeat runs; an effect the other way counts as inactive or inconclusive; further: nearly all actives have a fitted effect of over 55% in size; further: potency means the concentration at half of the fitted maximal effect). The essentials:
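Luminescence, after 20 min with luciferin detection reagent, reflected CYP2C9 turnover during a 1 h NADPH-driven reaction at 37C. Enzyme-substrate mix contained 0.4% bovine serum albumin and was preincubated with compound 10 min at room temperature.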

A short description of experiment [7]: A High-Content qHTS Against Drug Library for the Identification of Small Molecules that Inhibit DYT1 Early Onset Primary Dystonia-Associated Cell Pathology (AID 1645839; calls by dose curve; further: series mostly up to about 46 µM). The essentials: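 Readout: %pathology, the punctate EGFP-TorsinA distribution from imaging, as the primary channel and cell count as the toxicity counterscreen. HEK293 Flp-In cells expressing delE TorsinA were induced with tetracycline and treated with compound for 48 h.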

Chain of N-terminal Xaa-Pro-Lys N-methyltransferase 1 (Homo sapiens) (Q9BV86 whole entry, looked up): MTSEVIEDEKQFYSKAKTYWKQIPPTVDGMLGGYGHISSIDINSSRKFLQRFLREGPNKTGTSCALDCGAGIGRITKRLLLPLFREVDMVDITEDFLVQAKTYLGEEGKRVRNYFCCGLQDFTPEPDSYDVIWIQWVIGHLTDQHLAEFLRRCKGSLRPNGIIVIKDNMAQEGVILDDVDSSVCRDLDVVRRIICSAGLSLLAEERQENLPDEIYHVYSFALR
Chain of Cytochrome P450 2C9 (Homo sapiens) (P11712 whole entry, looked up): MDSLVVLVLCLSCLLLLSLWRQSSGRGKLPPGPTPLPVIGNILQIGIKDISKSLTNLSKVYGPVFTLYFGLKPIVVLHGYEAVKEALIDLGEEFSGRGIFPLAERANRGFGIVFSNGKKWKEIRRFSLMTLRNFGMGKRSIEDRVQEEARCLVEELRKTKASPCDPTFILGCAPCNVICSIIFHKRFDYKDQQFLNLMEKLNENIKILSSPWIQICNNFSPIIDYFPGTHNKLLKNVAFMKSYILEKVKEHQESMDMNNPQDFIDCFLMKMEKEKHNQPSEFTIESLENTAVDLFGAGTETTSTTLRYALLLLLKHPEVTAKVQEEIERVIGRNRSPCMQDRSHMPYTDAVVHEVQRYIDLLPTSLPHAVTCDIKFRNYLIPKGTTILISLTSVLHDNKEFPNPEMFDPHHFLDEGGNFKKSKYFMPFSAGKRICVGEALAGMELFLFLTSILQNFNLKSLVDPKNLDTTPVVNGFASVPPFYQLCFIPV
Chain of Cytochrome P450 3A4 (Homo sapiens) (P08684 whole entry, looked up): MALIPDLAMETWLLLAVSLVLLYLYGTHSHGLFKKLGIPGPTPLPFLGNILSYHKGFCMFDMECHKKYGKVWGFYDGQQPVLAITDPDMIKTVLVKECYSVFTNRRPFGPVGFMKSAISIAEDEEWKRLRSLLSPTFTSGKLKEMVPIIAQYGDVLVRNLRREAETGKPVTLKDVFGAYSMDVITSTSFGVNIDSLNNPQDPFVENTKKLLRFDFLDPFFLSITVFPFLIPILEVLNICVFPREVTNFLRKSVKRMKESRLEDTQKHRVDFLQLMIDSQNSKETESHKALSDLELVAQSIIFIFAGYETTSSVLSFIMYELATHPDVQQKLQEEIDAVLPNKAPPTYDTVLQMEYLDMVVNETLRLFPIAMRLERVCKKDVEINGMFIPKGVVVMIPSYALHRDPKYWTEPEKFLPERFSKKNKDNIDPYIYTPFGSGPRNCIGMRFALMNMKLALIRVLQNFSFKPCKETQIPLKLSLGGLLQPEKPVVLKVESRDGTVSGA

As for `N[C@@H](CC(=O)O)C(=O)O`, the Potency result in experiment [1] and in experiment [2] was “inactive” in each case.
For `OCC1O[C@H](O)C(Cl)C(O)C1O` (stereo partly specified), the Potency entry in experiment [1] and in experiment [2] was “inactive” throughout.
Take `c1cnc2c(c1)ccc1cccnc12`: the Potency entry in experiment [1] was “inactive”. Also, in experiment [2], the Potency is 15.8 µM (active).
For `O=C(O)c1cc(=O)c2ccccc2[nH]1`, in that order: “inactive” and “inactive”.
Taken in the same sequence, the figures for `C[N+](C)(C)CCOP(=O)(O)OP(=O)([O-])OC[C@H]1O[C@@H](n2ccc(N)nc2=O)[C@H](O)[C@@H]1O` were “inactive” and “inactive”.
For `Cc1cc(NC2CCCCC2)nc(-n2nc(C)cc2C)n1`, in that order: “inactive” and “inactive”.
Take `Clc1ccc(N2CCN(Cc3cc4ccccn4n3)CC2)cc1`: the Potency result in experiment [1] and in experiment [2] was “inactive” throughout.
For the molecule `O=C(O)CNC(=O)C(CS)Cc1ccccc1` (stereo unspecified), the Potency entry in experiment [1] and in experiment [2] was “inactive” each time.
For `O=C(Nc1cccc(C(=O)Nc2ccc(S(=O)(=O)O)c3cc(S(=O)(=O)O)cc(S(=O)(=O)O)c23)c1)Nc1cccc(C(=O)Nc2ccc(S(=O)(=O)O)c3cc(S(=O)(=O)O)cc(S(=O)(=O)O)c23)c1`, in experiment [1], the Potency result was “inactive”. Besides, in experiment [2], the Potency was 3.16 µM (active).
Taken in the same sequence, the figures for `S=C(S)OC1CC2CC1C1CCCC21` (stereo unspecified) were “inactive” and “inactive”.
For `CNC(=O)[C@H]1O[C@@H](n2cnc3c(NCc4ccc(N)cc4)ncnc32)[C@H](O)[C@@H]1O`, in that order: “inactive” and “inactive”.
Taken in the same sequence, the figures for `OC[C@H]1O[C@@H](n2cnc3c(NC4CCCCC4)ncnc32)[C@H](O)[C@@H]1O` were “inactive” and “inactive”.
As to `N=C(N)N`, in experiment [3], the molecule was called inactive.
The same measure, in the same setting: the same measure for `CCOC(=O)c1ccccc1O`: “inactive”.
`O=C1NC(=O)/C(=C/c2ccc(-c3ccc(F)cc3O)o2)S1`: the Potency in experiment [4] was 34.5 µM (active).
As to `CN=c1nc(-c2ccccc2)n(-c2ccccc2)s1`, the Potency in experiment [4] was 0.851 µM (active).
On to `O=C(O)[C@H](CC(=O)N1C[C@H]2CCCC[C@H]2C1)Cc1ccccc1`, for which the Potency entry in experiment [5] and in experiment [6] was “inactive” throughout.
Regarding `O=C1NC(=O)/C(=C/c2ccc3nccnc3c2)S1`, the Potency entry in experiment [2] was “inactive”.
With `CN(C)c1ccc(C(=C2C=CC(=[N+](C)C)C=C2)c2ccccc2)cc1`, the Potency in experiment [5] was 8.71 µM (active).
For the molecule `CCC(CO)Nc1nc(NCc2ccccc2)c2ncn(C(C)C)c2n1` (stereo unspecified), the Potency result in experiment [2] is “inactive”.
For the molecule `CS(=O)(=O)c1ccc(-n2nc(C(F)(F)F)cc2-c2ccc(F)cc2)cc1`, the values for the Potency in experiment [5] and in experiment [6] were 9.52 µM (active) and 3.38 µM (active), respectively. Further, the Potency result in experiment [2] was “inactive”.
For `CC(C)c1cccc(C(C)C)c1N1C(=O)c2ccc(O)cc2C1=O`, in experiment [2], the Potency result is “inactive”.
Regarding `O=C(c1ccc(OCCCc2cnc[nH]2)cc1)C1CC1`, the Potency entry in experiment [2] is “inactive”.
Regarding `CCN(CC)CCCCNc1ncc2cc(-c3c(Cl)cccc3Cl)c(NC(=O)NC(C)(C)C)nc2n1`, the Potency is 19 µM (active) in experiment [6] and 28.2 µM (active) in experiment [2].
As to `Nc1ccn([C@@H]2O[C@H](CO)[C@@H](O)[C@@H]2O)c(=O)n1`, the Potency entry in experiment [2] is “inactive”.
Same read-out and setting: the same measure for `COC1=C(OC)C(=O)c2ccccc2C1=O`: “inactive”; for `CCCC(CCC)C(=O)OC1CC2CCC(C1)[N+]2(C)C` (stereo unspecified): “inactive”.
As for `NS(=O)(=O)c1ccc(-n2nc(C(F)(F)F)cc2-c2ccc(Cl)cc2)cc1`, the figures for the Potency in experiment [5] and in experiment [6] were 7.56 µM (active) and 10.7 µM (active), respectively. Moreover, the Potency result in experiment [2] is “inactive”.
As for `O=c1cc(-c2ccccc2)oc2ccccc12`, the Potency in experiment [6] is 15.4 µM (active); in experiment [4], 50.1 µM (active).
Turning to `O=C(Nc1ccc2[nH]ncc2c1)C1CCC1`, the Potency result in experiment [2] is “inactive”.
As for `NC(=O)C(c1ccccc1)(c1ccccc1)[C@@H]1CCN(CCc2ccc3c(c2)CCO3)C1`, the Potency in experiment [5] was 0.617 µM (active). Besides, in experiment [6], the Potency entry was “inactive”.
Regarding `Nc1ccn([C@H]2O[C@H](CO)[C@@H](O)C2(F)F)c(=O)n1`, the Potency entry in experiment [2] was “inactive”.
`Fc1ccc2[nH]c(CN3CCN(c4ccccn4)CC3)cc2c1`: the Potency in experiment [5] is 5.35 µM (active); in experiment [6], 6.74 µM (active). Moreover, the Potency entry in experiment [2] is “inactive”.
For `CN(CCCOc1ccc(Cc2ccccc2)cc1)CCC(=O)O`, in that order: “inactive”, “inactive” and “inactive”.
Take `Nc1ccc([N+](=O)[O-])cc1O`: the Potency in experiment [6] is 39.9 µM (active).
`O=C1CN(/N=C/c2ccc([N+](=O)[O-])o2)C(=O)N1`: the Potency result in experiment [7] and in experiment [6] was “inactive” in each case.
On to `COC(=O)C1=C(C)NC(C)=C(C(=O)OC)C1c1cccc(NC(=O)NCCCN2CCC(c3cccc(OC)c3)CC2)c1`, for which the Potency in experiment [5] is 4.25 µM (active); in experiment [6], 1.69 µM (active). In addition, the Potency result in experiment [2] was “inactive”.
Turning to `CC(C)CC(NP(=O)(O)O[C@@H]1O[C@@H](C)[C@H](O)[C@@H](O)[C@H]1O)C(=O)NC(Cc1c[nH]c2ccccc12)C(=O)O` (stereo partly specified), the Potency entry in experiment [2] is “inactive”.
On the same count and under the same terms, the same measure for `Cc1cc2c(cc1Cl)N(C(=O)Nc1ccc(Oc3cccnc3C)nc1)CC2`: “inactive”; for `CCNc1nc2c(ncn2[C@H]2C[C@H](O)[C@@H](CO)O2)c(=O)[nH]1`: “inactive”.
On to `CCCCN(CC)c1nc(C)nc2c1c(C)cn2-c1c(C)cc(C)cc1C`, for which the Potency entry in experiment [5] and in experiment [2] was “inactive” each time. Also, the Potency in experiment [6] was 12 µM (active).
Regarding `C[S+](CC[C@H](N)C(=O)O)C[C@H]1O[C@@H](n2cnc3c(N)ncnc32)[C@H](O)[C@@H]1O` (stereo partly specified), in experiment [5], the Potency result was “inactive”.
With `O=C(CCc1ccncc1)NNC(=O)N1Cc2ccccc2Oc2ccc(Cl)cc21`, the Potency entry in experiment [2] was “inactive”.
As for `CC[C@H]1OC(=O)[C@H](C)C(O[C@H]2C[C@@](C)(OC)[C@@H](O)[C@H](C)O2)[C@H](C)[C@@H](OC2O[C@H](C)C[C@H](N(C)C)[C@H]2O)[C@](C)(O)C[C@@H](C)CN(C)[C@H](C)[C@@H](O)[C@]1(C)O` (stereo partly specified), the Potency result in experiment [2] was “inactive”.
The same measure, in the same setting: the same measure for `COc1ccc(Br)cc1S(=O)(=O)NC(=O)/C=C/c1ccccc1Cc1ccc2ccccc2c1`: “inactive”.
As for `C=CCN1C(=O)C(CC(C)C)NC1=S` (stereo unspecified), the Potency in experiment [6] is 23.9 µM (active).
Take `O=[N+]([O-])c1ccc(CNc2nc(NCc3cccc(C(F)(F)F)c3)nc3nc[nH]c23)cc1`: the Potency in experiment [6] is 1.07 µM (active). Besides, the Potency result in experiment [2] was “inactive”.
For `CN(C)CCn1nnnc1SCC1=C(C(=O)O)N2C(=O)[C@@H](NC(=O)Cc3csc(N)n3)[C@H]2SC1`, the Potency entry in experiment [7] and in experiment [6] was “inactive” throughout.
As to `O=C1NC(O)=NC1(c1ccccc1)c1ccccc1`, the Potency entry in experiment [5] and in experiment [2] was “inactive” throughout.
Turning to `O=C(Nc1ccc2c(c1)CCN(Cc1ncn[nH]1)C2)c1ccccc1-c1ccc(C(F)(F)F)cc1`, the Potency in experiment [5] was 0.12 µM (active); in experiment [6], 10.7 µM (active). The Potency entry in experiment [2] is “inactive”.
Regarding `CCCCCCCCCCCCOCCO`, the Potency entry in experiment [7] and in experiment [6] was “inactive” throughout.
Take `CCCC(=O)OC[C@@H](OC(=O)CCC)[C@@H](OC(=O)CCC)[C@H](Cn1c2nc(=O)[nH]c(=O)c-2nc2cc(C)c(C)cc21)OC(=O)CCC`: the Potency in experiment [5] is 7.76 µM (active).
Still for that read-out and setting: the same measure for `O=c1[nH]c2ccccc2n1CCCN1CCN(C(c2ccccc2)c2ccccc2)CC1`: 0.055 µM (active).
`Cc1cn([C@H]2CC(N=[N+]=[N-])[C@@H](CO)O2)c(=O)[nH]c1=O` (stereo partly specified): in experiment [2], the Potency result was “inactive”.
For the molecule `S=c1[nH]c(-c2ccccc2)cn1-c1ccccc1`, in experiment [2], the Potency result is “inactive”.
For `Nc1ncnc2c1c(I)cn2[C@@H]1C[C@H](N)[C@@H](O)[C@H]1O`, the Potency in experiment [4] is 3.65 µM (active).
